Potency data for 100 compounds are collected here from PubChem BioAssay AID1463 (National Center for Advancing Translational Sciences (NCATS), 2008).

The whole screen tested about 280,000 compounds, of which about 2,600 (0.93%) were called active. Not shown: some 8% with an inconclusive outcome. Calls come from the whole dose curve; as a rule, active = well fitted curve in the direction sought with a large enough effect; inconclusive = small, poorly fitted or top-dose-only effect; inactive = flat fitted curve, though single readings scatter. The list comes from a sample in which actives are over-represented; it also holds similar structures and randomly drawn compounds. A call without a number means that no potency is given here.
Potency is the fitted concentration of half-maximal effect; tags give direction and shape of the fitted curve or compound fluorescence and quenching.

This assay in a line: Counterscreen qHTS for Inhibitors of Tau Fibril Formation, Fluorescence Polarization. Note: nearly all actives have a fitted effect of over 55% in size. The note with it: tau K18 P301L Alexa594 fluorescence, heparin fibrillization; series mostly up to 57.7 µM. The method, boiled down: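 Human tau K18 P301L (15 uM unlabeled, 0.24 uM Alexa 594-labeled) in 100 mM sodium acetate pH 7 with 20 uM heparin, 6 hr at 37 C. ThT 30 uM added, 1 hr ambient; Alexa 594 FP and total fluorescence read at 555/632 nm.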
Regarding `COc1cccc(Nc2nc3ccccc3c3nncn23)c1`, the Potency entry is “inactive”. `CCN1/C(=C/c2ccc3ccc(C)cc3[n+]2CC)Sc2ccccc21`: the Potency result is “inactive”.

Turning to `CCN(CC)CCNC(=O)Cn1ncc2c3ccccc3n(Cc3ccccc3C)c2c1=O`, the Potency result is “inactive”.

For the compound `COc1ccc(CCNC(=O)c2ccc(CSCc3ccc(C)cc3)o2)cc1OC`, the Potency entry is “inactive”. With `COc1ccc(/C=N/NC(=O)c2cccc(C(F)(F)F)c2)cc1`, the Potency entry is “inactive”. The same measure for `COc1ccc(C(=O)Nc2ccc3nc(N4CCCCC4)cc(C)c3c2)cc1OC`: 10 µM [quencher] (active); for `O=[N+]([O-])c1cc(S(=O)(=O)Nc2cccc(Cl)c2)ccc1N=Nc1c(O)[nH]c2ccccc12`: 14.1 µM [quencher] (active).

Regarding `CCOc1cc(C2C(C(=O)OC)=C(C)NC3=C2C(=O)c2ccccc23)ccc1O` (stereo not given), the Potency is 17.8 µM [quencher] (active). On to `COc1ccc(C2CC(=O)Nc3cc(C)c(C)cc32)c(OC)c1OC` (stereo not given), for which the Potency result is “inactive”. As to `Oc1ccc(-c2nc3ccc(Cl)cn3c2Nc2ccc3c(c2)OCO3)cc1`, the Potency result is “inactive”. As for `COc1ccc(OC)c(-c2nc(C(N)=O)c3c(n2)n(-c2ccc4c(c2)OCO4)c(=O)n3C)c1`, the Potency entry is “inactive”.

In the case of `O=C(Nc1ccc2oc(-c3ccc4ccccc4c3)nc2c1)c1cccs1`, the Potency result is “inactive”. Turning to `COc1ccc2nc(NC(=O)[C@@H]3CCCN3C(=O)c3cccs3)sc2c1`, the Potency entry is “inactive”. Regarding `CNC(=O)c1ccc(NC(=O)c2cccc(C(F)(F)F)c2)cc1`, the Potency entry is “inactive”. The same measure for `Cc1ccc(-n2ncc(C(=O)N(C)Cc3ccccc3)c2-n2cccc2)cc1`: “inactive”; for `COc1cccc(C(=O)Nc2nc3ccc(S(C)(=O)=O)cc3s2)c1`: “inactive”; for `COc1ccc(-n2nnc(-c3nsc(NC(=O)c4ccc(C)c(C)c4)n3)c2C)cc1Cl`: “inactive”.

Regarding `Cc1ccc(C(=O)Nc2c(C(=O)NC(C)(C)C)oc3ccccc23)cc1`, the Potency entry is “inactive”. The same measure for `COc1ccc(-c2cn3nc(N4CCC(C(=O)Nc5cccc(C)c5C)CC4)sc3n2)cc1`: “inactive”; for `Cc1nn(Cc2ccc(F)cc2)c(C)c1NC(=O)c1cc(CC(C)C)on1`: “inactive”; for `Cc1cc(C)cc(NC(c2nnc(-c3cccc(F)c3)o2)c2ccc(F)cc2Cl)c1` (stereo not given): “inactive”. The same measure for `O=C(NC1CC1)c1ccc2c(c1)NC(=O)c1ccccc1S2`: “inactive”; for `COc1ccc(NC(=O)CSc2nc3ccccc3[nH]2)cc1`: “inactive”. As to `O=C(Nc1cccc(C(F)(F)F)c1)c1cnccn1`, the Potency result was “inactive”. Take `O=C(CSc1nc(C2CC2)nc2ccccc12)Nc1ccc2c(c1)OCCO2`: the Potency entry is “inactive”. Consider `C[n+]1ccc(/C=C/c2c[nH]c3ccccc23)cc1`, for which the Potency result is “inactive”.

As for `CCCNC(=O)C1CCC(Cn2c(=O)c3sccc3n(Cc3ccccc3F)c2=O)CC1` (stereo not given), the Potency result is “inactive”.

As for `CCCCCCC(=O)Nc1nc(C)c(-c2csc(Nc3cccc(OC)c3)n2)s1`, the Potency is 8.91 µM [quencher] (active).

Turning to `CCCN(CCC)S(=O)(=O)c1ccc(C(=O)Nc2sc3c(c2C(=O)OC)CCN(CC)C3)cc1`, the Potency entry was “inactive”.

Regarding `COc1ccc(OC)c(CNC(=O)c2c3c(nc4ccccc24)C(=O)N(C2CCCCC2)C3)c1`, the Potency result is “inactive”. In the case of `O=S(=O)(c1ccc2nc(N3CCN(c4cccc(Cl)c4)CC3)ccc2c1)N1CCCCC1`, the Potency result is “inactive”. For the compound `CCOc1ccccc1Oc1cn[nH]c1-c1ccc(OC)cc1O`, the Potency was 12.6 µM [quencher] (active).

Consider `CC1CCN(CCC(=O)Nc2ccccc2)CC1`, for which the Potency entry is “inactive”. The result for `COc1cccc2sc(Nc3nc(C)c(C(C)=O)s3)nc12` reads “inactive”; that for `CCC(=O)c1ccc(OCC(=O)Nc2ccc3nc(C)sc3c2)cc1`, “inactive”.

On to `O=C(CCS(=O)(=O)c1ccccc1)N(Cc1cccnc1)c1nc2c(F)cccc2s1`, for which the Potency entry is “inactive”.

Turning to `O=C(CCCN1C(=O)/C(=C\c2ccco2)SC1=S)Nc1cccc2ccccc12`, the Potency entry is “inactive”. Consider `O=C(Nc1ccc2nccnc2c1)c1ccco1`, for which the Potency entry was “inactive”. Consider `CCN(C(=O)Cn1cnc2sc(C)c(S(=O)(=O)N3CCN(c4ncccn4)CC3)c2c1=O)c1ccccc1F`, for which the Potency entry was “inactive”. For the compound `COc1ccccc1-c1n[nH]c2c1[C@H](C)CC[C@H]2C(C)C`, the Potency result is “inactive”. Turning to `CC(=O)Nc1ccc(NC(=O)C2CCCN(S(=O)(=O)c3ccc4c(c3)CCCC(=O)N4)C2)cc1` (stereo not given), the Potency entry is “inactive”. Take `O=c1oc2ccccc2cc1-c1csc(Nc2ccc(O)cc2)n1`: the Potency is 14.1 µM [quencher] (active). For `O=c1c(-c2ccccc2)coc2cc(O)ccc12`, the Potency entry is “inactive”. The result for `O=C(O)c1cccc(S(=O)(=O)Nc2ccc(O)cc2Sc2nc3ccccc3s2)c1` reads “inactive”; that for `COc1ccc(/C=N/N=C/c2c[nH]c(=O)c(C#N)c2Nc2ccccc2)cc1`, “inactive”. Regarding `Cn1c(=O)c2c(ncn2CC(=O)Nc2cccc(C(F)(F)F)c2)n(C)c1=O`, the Potency result was “inactive”.

On to `CCOC(=O)c1ccc2c(c1)N(Cc1cccc(OC)c1)C(=O)c1ccccc1S2(=O)=O`, for which the Potency result was “inactive”. As to `COc1cc(/C=N/NC(=O)CCc2n[nH]c(=O)[nH]c2=O)ccc1O`, the Potency result was “inactive”. As for `CCOCCc1nn2c(=O)cc(COC(=O)CNC(=O)c3ccc(C(C)(C)C)cc3)nc2s1`, the Potency entry is “inactive”. Consider `Cn1c(CCN2CCCCCC2)nc2cc(NC(=O)Nc3ccccc3)ccc21`, for which the Potency is 15.8 µM [quencher] (active).

For the compound `O=C1CCN(C(=S)NCCc2ccccc2)CC1`, the Potency entry was “inactive”. The result for `Cc1cc(C)c(NC(=O)CN2C(=O)c3cccnc3Oc3ccc(Cl)cc32)c(C)c1` reads “inactive”; that for `COc1ccc(CNC(=O)CCCn2nc(C)c([N+](=O)[O-])c2C)cc1`, “inactive”; that for `Cc1ccc(NC(=O)CSc2nc3ccccc3c3nc(CCn4cncc4C)nn23)cc1F`, “inactive”.

For `COc1ccc(OC)c(CCNC(=O)CCCn2c(=O)c3cccn3c3cccnc32)c1`, the Potency entry is “inactive”. Consider `COc1ccc(Nc2ncnc3sc(-c4ccccc4)cc23)c(OC)c1`, for which the Potency was 14.1 µM [quencher] (active).

As for `COc1ccccc1CSc1ncc(-c2ccc([N+](=O)[O-])cc2)[nH]1`, the Potency was 28.2 µM [quencher] (active). In the case of `Fc1ccc(CN2CCc3nc(Nc4ccccc4)ncc3C2)cc1F`, the Potency entry is “inactive”. Regarding `COc1ccc2[nH]c3c(c2c1)CCN(C(=O)CCC1CCCC1)C3c1ccc(F)cc1` (stereo not given), the Potency entry was “inactive”. As for `CCOC(=O)c1ccc(NC(=O)CCn2cnnn2)cc1`, the Potency entry was “inactive”. Consider `CCN1CCN(c2ncnc3c2cnn3-c2ccc(C)c(C)c2)CC1`, for which the Potency result is “inactive”. Take `COc1ccc(NC(=O)c2cn(-c3ccccc3)nc2SC)cc1`: the Potency was 17.8 µM [quencher] (active). The same measure for `COc1ccc(CCNS(=O)(=O)c2cc(-c3cc(C)no3)ccc2C)cc1OC`: “inactive”. As for `Cc1cc(OCC(=O)NCC2(N(C)C)CCCCC2)cc(C)c1Cl`, the Potency result is “inactive”. Consider `Cc1c(O)cc(O)c2c(=O)c(-c3ccc(O)cc3)coc12`, for which the Potency result is “inactive”.

Regarding `CSC(=S)N/N=C/c1c[nH]c2ccccc12`, the Potency is 12.6 µM [quencher] (active).

Regarding `C=C(C)COc1ccc(-c2n[nH]c(C)c2-c2ccccc2)c(O)c1`, the Potency was 15.8 µM [quencher] (active). For the compound `CCC(=O)Nc1ccc2c(c1)nc(CCN1CCN(C)CC1)n2C`, the Potency result was “inactive”. In the case of `Cc1ccc2[nH]cc(CCCN3C(=O)c4ccccc4C3=O)c2c1`, the Potency is 25.1 µM [quencher] (active). As to `CCCC(=O)Nc1nc2ccc(NC(=O)c3c(F)c(F)c(OC)c(F)c3F)cc2s1`, the Potency result is “inactive”. In the case of `Cc1ccc(NC(=O)Nc2cccc(C(F)(F)F)c2)nc1`, the Potency entry is “inactive”. Regarding `COc1ccc(Cl)cc1N(C)C(=O)c1cc2c(=O)oc3ccc(C)cc3c2s1`, the Potency entry is “inactive”.

In the case of `O=C(Cc1ccc(Cl)cc1)NCC(c1cccs1)S(=O)(=O)c1ccc(Cl)cc1` (stereo not given), the Potency entry is “inactive”.

Regarding `CCCn1c2ccccc2c2cnn(CC(=O)N(C)c3ccccc3CC)c(=O)c21`, the Potency result is “inactive”. For `COCCNC(=O)c1ccccc1NS(=O)(=O)c1ccc(C)c([N+](=O)[O-])c1`, the Potency result is “inactive”. The same measure for `COc1ccc(/C=N/NC(=O)Nc2ccc3nsnc3c2)c(OC)c1`: “inactive”; for `CC(C)c1ccc(S(=O)(=O)Nc2ccc(O)c(Sc3nc4ccccc4s3)c2)cc1`: 14.1 µM [quencher] (active). For the compound `Cc1cccc(NC(=S)NCCN(C2CCCCC2)C2CCCC2)c1`, the Potency entry is “inactive”. The result for `Cc1cccc(NC(=O)c2cccc(C(F)(F)F)c2)c1` reads “inactive”. In the case of `CN(c1ccc(OCC(=O)OCC(=O)Nc2cccc([N+](=O)[O-])c2)cc1)S(=O)(=O)c1ccc(F)cc1`, the Potency is 10 µM [quencher] (active). With `CC(=O)OC1=C(C(C)=O)N(Cc2ccccc2)S(=O)(=O)c2ccccc21`, the Potency entry was “inactive”. On to `CCOc1ccc(N(C)S(=O)(=O)c2cc(-c3cnc(C)o3)ccc2OC)cc1`, for which the Potency entry was “inactive”.

As to `Fc1ccc(-c2nn(-c3ccccc3Cl)c3c2cnc2ccccc23)cc1`, the Potency entry was “inactive”.

Turning to `Fc1ccc2[nH]c3c(N4CCN(Cc5ccc6c(c5)OCO6)CC4)ncnc3c2c1`, the Potency is 25.1 µM [quencher] (active).

Consider `O=C(O)CCC(=O)NCc1ccc2[nH]c3c(c2c1)CCCC3`, for which the Potency entry is “inactive”.

In the case of `COc1ccc(-c2csc(NC(=O)COC(=O)c3ccc(Br)o3)n2)cc1`, the Potency result is “inactive”. Consider `CC(C)S(=O)(=O)c1csc(NC(=O)Nc2ccc(Cl)cc2)c1Cl`, for which the Potency is 25.1 µM [quencher] (active). Regarding `CN(C)c1cc2c(Nc3ccc4c(cnn4Cc4ccccc4)c3)ncnc2cn1`, the Potency is 7.08 µM [quencher] (active).

Turning to `CCc1ccc(NC(=O)Cn2nc(C)c([N+](=O)[O-])c2C)cc1`, the Potency entry was “inactive”. The result for `S=C(NCCc1ccccc1)N1CCCCC1` reads “inactive”; that for `COc1ccc(NC(=O)Nc2cccc(-c3noc(C)n3)c2)cc1`, “inactive”; that for `COc1ccc(Nc2ncc(C(=O)Nc3cc(C)ccc3OC)c3ccccc23)cc1`, 3.55 µM [quencher] (active). Turning to `CCOc1ccccc1C(=O)NC1(C(F)(F)F)NC(=O)N(CCc2ccc(OC)c(OC)c2)C1=O` (stereo not given), the Potency result is “inactive”. For the compound `COc1ccc(/C=C/c2nc(C#N)c(NCc3ccc(F)cc3)o2)cc1OC`, the Potency entry is “inactive”. As to `CC(C)(C)c1ccc(C(=O)NCC(c2ccc(Cl)cc2)N2CCOCC2)cc1` (stereo not given), the Potency entry is “inactive”. As to `CCCN1CCN(CCCNC(=O)c2ccc3nc(Cc4ccccc4)oc3c2)CC1`, the Potency result is “inactive”.

With `COc1cccc(/C=N/Nc2cc(C)nc(-c3ccccc3O)n2)c1O`, the Potency is 8.91 µM [quencher] (active). Regarding `CCOc1cccc(NC(=O)CC#N)c1`, the Potency result was “inactive”.

Regarding `COc1cc(NC(=O)Cn2nc(-c3ccc(C)c(C)c3)ccc2=O)cc(OC)c1`, the Potency result is “inactive”. The result for `O=C(CC(c1cccs1)N1Cc2ccccc2C1=O)Nc1ccc(F)cc1F` (stereo not given) reads “inactive”.
